Records with an inconclusive call do not appear. Entries that show only a call come without a potency. Unmarked numbers belong to inactive results. The source made the active and inactive calls. Calls follow the shape of the dose curve; as a rule, active = well fitted curve in the direction sought with a large enough effect in the repeat runs; inconclusive = weak or mixed curves; inactive = no such curve, though single readings can be large; an effect the other way counts as inactive or inconclusive.

One assay is described as follows: qHTS assay to identify small molecule agonists of the sonic hedgehog signaling (Shh) pathway - cell viability counter screen (AID 1259366). Also: nearly all actives have a fitted effect of over 50% in size. The note with it: NIH/3T3 Gli1-Luc viability, CellTiter-Fluor, 24 h; series mostly up to 92.4 µM. The gist of the method: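 Cells are plated at 2,000 per well and left 4hr at 37C, 5% CO2 before compound addition. After 23hr of treatment, CellTiter-Fluor reagent is added for 1hr at 37C and fluorescence is measured.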
For orientation: Quantitative high-throughput screening tests each substance at several concentrations.
Take `Nc1nc(-c2ccc([N+](=O)[O-])cc2)cs1`: the Potency result is “inactive”. Still for that read-out and setting: the result for `Cc1cccc(C)c1NC(=O)c1cc(S(N)(=O)=O)c(Cl)cc1O` reads “inactive”.

Regarding `CCCCCCCCCCCCCOC(=O)CCSCCC(=O)OCCCCCCCCCCCCC`, the viability change, negative = cytotoxic was 2.43% [at 19 µM]. On to `CCCCCC`, for which the Potency result is “inactive”. For `Cc1ccccc1S(N)(=O)=O`, the Potency result is “inactive”. Same read-out and setting: the result for `CCN(CC)CCOC(=O)C(c1ccccc1)c1ccccc1` reads “inactive”; that for `O=S(=O)(O)CO`, “inactive”; that for `O=C(O)CN1C(=O)c2cccc3cccc(c23)C1=O`, “inactive”. On to `SCCc1cnccn1`, for which the Potency entry was “inactive”. Take `COc1ccc(C)cc1`: the Potency entry was “inactive”. With `O=C1OC(=O)c2c(Br)c(Br)c(Br)c(Br)c21`, the Potency entry was “inactive”.

For `OCC(CO)n1cnc(-c2ccc(F)cc2)c1-c1ccnc(Oc2ccccc2)n1`, the Potency result was “inactive”. Take `C1CCCCC1`: the Potency result is “inactive”. Still for that read-out and setting: the result for `Cc1c[nH]c2ccccc12` reads “inactive”.

As to `O=C(O)CCS`, the Potency entry was “inactive”. Take `Cc1ccc2nc(N)[nH]c(=O)c2c1Sc1ccncc1`: the Potency entry was “inactive”.

With `O=C(O)CCCc1c[nH]c2ccccc12`, the Potency entry was “inactive”. Still for that read-out and setting: to `CCCCCCCC(=O)Oc1c(Br)cc(C#N)cc1Br` belongs “inactive”. `CCN(CC)CC(=O)Nc1c(C)cccc1C(=O)OC`: the Potency entry is “inactive”. Consider `CC1CCCO1` (centres undefined), for which the Potency entry was “inactive”. Regarding `CC1=CC[C@@]23C[C@@H]1C(C)(C)[C@@H]2CC[C@H]3C`, the Potency result was “inactive”. Turning to `COc1ccc(/C=C/C(=O)c2ccc(OC)cc2OC)cc1`, the Potency entry is “inactive”. As for `CCNc1nc(N)nc(Cl)n1`, the Potency entry is “inactive”. The same measure, in the same setting: to `COC(CC(C)CCCC(C)(C)O)OC` (centres undefined) belongs “inactive”; to `CC(=O)NNC(C)=O`, “inactive”; to `Nc1ccn([C@H]2CS[C@@H](CO)O2)c(=O)n1`, “inactive”. For `Nc1ccc(S(=O)(=O)NCc2ccccc2)cc1`, the Potency entry was “inactive”.

For the compound `CC(C)(C)S`, the Potency result is “inactive”. As for `CC(=O)OCC(=O)[C@@]1(OC(C)=O)[C@@H](C)C[C@H]2[C@@H]3C[C@H](F)C4=CC(=O)C=C[C@]4(C)[C@@]3(F)[C@@H](O)C[C@@]21C`, the Potency entry was “inactive”. As for `CCCCCCOC(=O)CCCCC`, the Potency result was “inactive”. On the same count and under the same terms, to `CC/C=C\C/C=C\C/C=C\CCCCCCCC(=O)OCC` belongs “inactive”; to `O=C(O)CCC(=O)OC[C@@H](NC(=O)C(Cl)Cl)[C@H](O)c1ccc([N+](=O)[O-])cc1`, “inactive”.

Another assay is described as follows: qHTS assay to identify small molecule antagonists of the sonic hedgehog signaling (Shh) pathway - cell viability counter screen (AID 1259367). Also: nearly all actives have a fitted effect of over 55% in size. The following applies: NIH/3T3 Gli1-Luc viability, CellTiter-Fluor, 24 h; series mostly up to 92.4 µM. The gist of the method:
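Cytotoxicity was assessed in parallel with Shh reporter activity by measuring live-cell protease fluorescence (CellTiter-Fluor) in NIH/3T3 cells stably carrying Gli1-Luc, treated with compound under conditioned medium stimulation for 23 hr plus 1 hr reagent incubation.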
With `Nc1nc(-c2ccc([N+](=O)[O-])cc2)cs1`, the Potency result is “inactive”.

With `Cc1cccc(C)c1NC(=O)c1cc(S(N)(=O)=O)c(Cl)cc1O`, the Potency entry was “inactive”. On to `CCCCCCCCCCCCCOC(=O)CCSCCC(=O)OCCCCCCCCCCCCC`, for which the viability change, negative = cytotoxic is -3.37% [at 19 µM]. On to `CC(=O)N[C@@H](Cc1ccc(O)cc1)C(=O)O`, for which the Potency result was “inactive”. Same read-out and setting: the result for `CCCCCC` reads “inactive”; that for `Cc1ccccc1S(N)(=O)=O`, “inactive”. Still for that read-out and setting: to `CCN(CC)CCOC(=O)C(c1ccccc1)c1ccccc1` belongs “inactive”; to `O=S(=O)(O)CO`, “inactive”. Same read-out and setting: the result for `CC(=O)OCC1=C(C(=O)O)N2C(=O)[C@@H](NC(=O)CSc3ccncc3)[C@H]2SC1` reads “inactive”. `O=C(O)CN1C(=O)c2cccc3cccc(c23)C1=O`: the Potency result is “inactive”. Still for that read-out and setting: the result for `SCCc1cnccn1` reads “inactive”; that for `COc1ccc(C)cc1`, “inactive”. For the compound `CC(C)c1ccc(C(=O)N=C(N)N)cc1S(C)(=O)=O`, the Potency result was “inactive”. In the case of `O=C1OC(=O)c2c(Br)c(Br)c(Br)c(Br)c21`, the Potency entry was “inactive”. Same read-out and setting: to `C1CCCCC1` belongs “inactive”; to `Cc1c[nH]c2ccccc12`, “inactive”; to `O=C(O)CCS`, “inactive”. As to `Cc1ccc2nc(N)[nH]c(=O)c2c1Sc1ccncc1`, the Potency entry was “inactive”. The same measure, in the same setting: the result for `O=C(O)CCCc1c[nH]c2ccccc12` reads “inactive”; that for `CCCCCCCC(=O)Oc1c(Br)cc(C#N)cc1Br`, “inactive”; that for `CCN(CC)CC(=O)Nc1c(C)cccc1C(=O)OC`, “inactive”. Consider `CC(C)N=C=NC(C)C`, for which the Potency result is “inactive”. On to `CC1CCCO1` (centres undefined), for which the Potency entry is “inactive”. The same measure, in the same setting: the result for `CC1=CC[C@@]23C[C@@H]1C(C)(C)[C@@H]2CC[C@H]3C` reads “inactive”; that for `COc1ccc(/C=C/C(=O)c2ccc(OC)cc2OC)cc1`, “inactive”.

In the case of `CCNc1nc(N)nc(Cl)n1`, the Potency result is “inactive”.

Take `COC(CC(C)CCCC(C)(C)O)OC` (centres undefined): the Potency entry is “inactive”. With `CC(=O)NNC(C)=O`, the Potency entry was “inactive”. For the compound `Nc1ccn([C@H]2CS[C@@H](CO)O2)c(=O)n1`, the Potency result is “inactive”. As for `Nc1ccc(S(=O)(=O)NCc2ccccc2)cc1`, the Potency result was “inactive”.

On to `CCN(CC)C(=O)N1CCN(C)CC1`, for which the Potency result is “inactive”. Still for that read-out and setting: the result for `CC(C)(C)S` reads “inactive”; that for `CCOC(=O)N1CCC(Nc2ccc(Cl)cc2N)CC1`, “inactive”; that for `CC(=O)OCC(=O)[C@@]1(OC(C)=O)[C@@H](C)C[C@H]2[C@@H]3C[C@H](F)C4=CC(=O)C=C[C@]4(C)[C@@]3(F)[C@@H](O)C[C@@]21C`, “inactive”. For `CCCCCCOC(=O)CCCCC`, the Potency result is “inactive”.

Turning to `CC/C=C\C/C=C\C/C=C\CCCCCCCC(=O)OCC`, the Potency entry was “inactive”. The same measure, in the same setting: the result for `O=C(O)CCC(=O)OC[C@@H](NC(=O)C(Cl)Cl)[C@H](O)c1ccc([N+](=O)[O-])cc1` reads “inactive”.

The values above are taken from PubChem BioAssay (Tox21).
